# PubChem BioAssay (NCATS)
# Results filed as inconclusive are left out. Activity calls are given as the source filed them. Calls follow the shape of the dose curve; as a rule, active = well fitted inhibition curve with a large enough effect; inconclusive = small, poorly fitted or top-dose-only effect; inactive = flat fitted curve, though single readings scatter.
# Tested on: HB3
# Experiment: qHTS profiling for inhibitors of Plasmodium falciparum proliferation (AID 504749); also: nearly all actives have a fitted effect of over 60% in size;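 as to activity, negative = inhibition: 0% = DMSO vehicle and full inhibition = artemisinin control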
# Conditions: P. falciparum in erythrocytes, SYBR Green DNA, 72 h; series mostly up to 28.7 µM; activity, negative = inhibition: at the top concentration
# Method in brief: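 In a 72 h erythrocytic culture (37 C, humidified, 5% CO2) at 2.5% hematocrit and 0.3% starting parasitemia, compounds were tested; SYBR Green I in detergent lysis buffer stained parasite DNA overnight.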
# Potency is read from the fitted curve at half-maximal effect.
Structure (SMILES),"activity, negative = inhibition",Potency
O=C(O)CCCCC(=O)O,5.14% (inactive),
CCOC(=O)n1ccn(C)c1=S,6.49% [at 12.8 µM] (inactive),
COc1cc(NS(C)(=O)=O)ccc1Nc1c2ccccc2nc2ccccc12,,5.01 µM (active)
C[C@]12CC[C@@H]3c4ccc(O)cc4CC[C@H]3[C@@H]1CC[C@@H]2O,2.9% (inactive),
NCCC(O)(P(=O)(O)O)P(=O)(O)O,3.25% (inactive),
CCN1CCC[C@H]1CNC(=O)c1c(OC)ccc(Br)c1OC,7.67% (inactive),
CCN1CCN(c2cc3c(cc2F)c(=O)c(C(=O)O)cn3C2CC2)CC1,-11.5% (inactive),
CN1C2CCC1CC(OC(=O)c1c[nH]c3ccccc13)C2 (stereo not given),4.57% (inactive),
CO/N=C1\CN(c2nc3c(cc2F)c(=O)c(C(=O)O)cn3C2CC2)CC1CN (stereo not given),,11.2 µM (active)
Oc1c(Cl)cc(Cl)cc1Sc1cc(Cl)cc(Cl)c1O,0.218% (inactive),
CC(=O)Oc1ccc(C(=C2CCCCC2)c2ccc(OC(C)=O)cc2)cc1,10.8% (inactive),
CC(=O)OCC(=O)NCCCOc1cccc(CN2CCCCC2)c1,2.99% (inactive),
CCN(CC)C(=O)N1CCN(C)CC1,3.85% [at 12.8 µM] (inactive),
Nc1ccc(/C=C/c2ccc(N)cc2S(=O)(=O)O)c(S(=O)(=O)O)c1,0.709% (inactive),
CCN1CCCC1=O,-1.83% (inactive),
CCN(CC)CCNC(=O)COc1ccc(Cl)cc1,-3.5% (inactive),
Cc1c(F)c(N2CCNC(C)C2)cc2c1c(=O)c(C(=O)O)cn2C1CC1 (stereo not given),-8.04% (inactive),
CC(C)(Oc1ccc(Cl)cc1)C(=O)O,6.15% (inactive),

Structure (SMILES),"activity, negative = inhibition",Potency
CCCCC1=NC2(CCCC2)C(=O)N1Cc1ccc(-c2ccccc2-c2nn[nH]n2)cc1,-16% (inactive),
C#C[C@]1(OC(C)=O)CC[C@H]2[C@@H]3CCC4=C[C@@H](OC(C)=O)CC[C@@H]4[C@H]3CC[C@@]21C,-12.5% (inactive),
CCCn1c(=O)[nH]c(=O)c2[nH]cnc21,6.13% (inactive),
CC(O)C(=O)O (stereo not given),2.05% (inactive),
O=C(OCCOCCO)c1ccccc1Nc1cccc(C(F)(F)F)c1,4.13% [at 12.8 µM] (inactive),
c1ccc(-c2ccc(C(c3ccccc3)n3ccnc3)cc2)cc1 (stereo not given),,10 µM (active)
Cc1cccn2c(=O)c(-c3nnn[nH]3)cnc12,0.315% (inactive),
NCCc1ccn[nH]1,-1.91% [at 12.8 µM] (inactive),
O=C1OC(c2ccc(O)cc2)(c2ccc(O)cc2)c2ccccc21,1.34% (inactive),
CN1C(CCl)Nc2cc(Cl)c(S(N)(=O)=O)cc2S1(=O)=O (stereo not given),-8.86% (inactive),
COc1cc(C(=S)N2CCOCC2)cc(OC)c1OC,8.52% (inactive),
C[C@H]1[C@H](NC(=O)/C(=N/OC(C)(C)C(=O)O)c2csc(N)n2)C(=O)N1S(=O)(=O)O (stereo in doubt),0.309% [at 12.8 µM] (inactive),
NCCCC[C@H](N[C@@H](CCc1ccccc1)C(=O)O)C(=O)N1CCC[C@H]1C(=O)O,3.07% [at 12.8 µM] (inactive),
CC(C)(CO)[C@@H](O)C(=O)NCCCO,-3.93% (inactive),
Cc1ccnc(NS(=O)(=O)c2ccc(N)cc2)n1,-1.53% [at 12.8 µM] (inactive),
CNCCC(Oc1ccccc1C)c1ccccc1 (stereo not given),-7.5% (inactive),
Nc1ccc(C(=O)O)cc1,13.2% (inactive),
